Records with an inconclusive call do not appear. Activity calls are given as the source filed them. Unless noted, calls come from the whole dose curve; as a rule, active = well fitted curve in either direction with a large enough effect (not every such curve was filed as active); inconclusive = small, poorly fitted or top-dose-only effect, or another doubt; inactive = flat fitted curve, though single readings scatter.
Columns and labels:
[1] = molecular target: Lysosomal acid glucosylceramidase (Homo sapiens) (UniProt P04062); experiment: Glucocerebrosidase-p2 (AID 348; in the data active = potency below about 10 µM; note: potency is the fitted concentration of half-maximal effect); conditions: purified GBA, blue fluorogenic substrate, 40 min
Chain of Lysosomal acid glucosylceramidase (Homo sapiens) (P04062 whole entry, looked up): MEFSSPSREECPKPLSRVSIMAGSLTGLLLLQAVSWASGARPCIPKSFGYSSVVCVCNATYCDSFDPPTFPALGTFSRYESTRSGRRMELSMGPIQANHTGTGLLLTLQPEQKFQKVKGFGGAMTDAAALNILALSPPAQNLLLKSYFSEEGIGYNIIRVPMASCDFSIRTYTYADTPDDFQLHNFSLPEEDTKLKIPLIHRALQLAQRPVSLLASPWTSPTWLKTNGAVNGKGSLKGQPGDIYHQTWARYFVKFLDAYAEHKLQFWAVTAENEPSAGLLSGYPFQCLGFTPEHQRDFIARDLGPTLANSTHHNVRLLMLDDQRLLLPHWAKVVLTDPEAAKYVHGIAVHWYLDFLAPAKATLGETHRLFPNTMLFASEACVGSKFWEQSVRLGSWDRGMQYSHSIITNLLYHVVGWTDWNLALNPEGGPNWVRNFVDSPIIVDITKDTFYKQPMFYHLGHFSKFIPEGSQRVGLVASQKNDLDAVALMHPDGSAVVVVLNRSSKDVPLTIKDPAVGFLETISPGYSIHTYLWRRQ
In short: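 Compounds titrated from 0.6 nM upwards against 0.2 nM enzyme in pH 5.9 citric acid/KH2PO4, taurocholate, tween-20; blue fluorogenic substrate 80 uM, 40 min room temperature, stopped and read Ex 365/Em 440 for AC50.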

[2] = AP1 Signaling Pathway (AID 357); conditions: ME-180 AP-1-bla reporter, EGF-induced, beta-lactamase ratio, 5 h; at 7.69 µM (top of the series) unless noted;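 note: ME-180 reporter cells stimulated with EGF at its EC50 level; % is set by controls: 0 for no effect and ±100 for the full control effect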
In short: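 Modulation of EGF-driven AP-1 transcription was assessed with a beta-lactamase reporter in ME-180 cells. Compound and EC50 EGF were co-incubated 5 hours at 37 °C before 2.5-hour CCF4 loading at room temperature and dual-emission reading.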

[3] = Stat Signaling Pathway (AID 446); conditions: ME-180 SIE beta-lactamase reporter, IL-6 stimulated, 5 h; at 7.69 µM (top of the series) unless noted;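 note: ME-180 cervical cancer cells given 40 pM IL-6 alongside compound; SIE-controlled beta-lactamase reporter measured as 460/530 nm FRET emission ratio; % is set by controls: 0 for no effect and ±100 for the full control effect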
In short: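 Reporter line: ME-180 cervical carcinoma, SIE-beta-lactamase. Treatment: compound with 40 pM IL-6, 5 hrs, 37 C, in low-serum OPTI-MEM with 10 mM HEPES pH 7.3. Detection: 460/530 nm fluorescence.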

[4] = molecular target: Glucocorticoid receptor (Homo sapiens) (UniProt P04150); experiment: GR-EFC Redistribution (AID 451; calls by dose curve; note: potency is the fitted concentration of half-maximal effect); conditions: CHO-K1 GR-EFC translocation, beta-gal luminescence, 2 h
Chain of Glucocorticoid receptor (Homo sapiens) (P04150 whole entry, looked up, the tested form may be a part): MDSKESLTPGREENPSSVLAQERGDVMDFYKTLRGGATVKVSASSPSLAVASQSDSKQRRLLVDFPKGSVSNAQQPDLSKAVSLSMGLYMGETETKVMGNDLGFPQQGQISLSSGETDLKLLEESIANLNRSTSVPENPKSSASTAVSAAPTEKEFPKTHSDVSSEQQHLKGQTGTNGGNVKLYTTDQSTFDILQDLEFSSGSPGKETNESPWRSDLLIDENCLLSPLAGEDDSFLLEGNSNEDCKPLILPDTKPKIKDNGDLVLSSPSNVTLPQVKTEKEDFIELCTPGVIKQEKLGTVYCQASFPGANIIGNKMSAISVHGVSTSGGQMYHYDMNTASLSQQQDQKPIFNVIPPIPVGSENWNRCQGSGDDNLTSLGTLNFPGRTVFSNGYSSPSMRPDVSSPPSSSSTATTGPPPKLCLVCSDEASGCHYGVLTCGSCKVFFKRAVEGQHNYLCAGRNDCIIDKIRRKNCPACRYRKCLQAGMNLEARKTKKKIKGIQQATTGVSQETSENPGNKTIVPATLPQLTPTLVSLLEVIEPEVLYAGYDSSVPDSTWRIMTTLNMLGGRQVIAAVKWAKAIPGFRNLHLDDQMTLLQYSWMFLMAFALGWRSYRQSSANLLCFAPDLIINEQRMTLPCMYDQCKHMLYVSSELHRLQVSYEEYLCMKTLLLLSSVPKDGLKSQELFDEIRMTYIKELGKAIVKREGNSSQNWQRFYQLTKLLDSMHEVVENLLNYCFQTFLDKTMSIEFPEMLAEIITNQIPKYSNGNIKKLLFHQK
In short: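 Translocation of GR-ED fusion to nuclear EA restores b-gal, read by luminescence after 1 h room-temperature detection. Engineered CHO-K1 biosensor cells, 1,000/well, exposed 2 h at 37 C to titrations up to 46 uM final.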

[5] = molecular target: Mitogen-activated protein kinase 10 (Mus musculus) (UniProt Q61831); experiment: JNK3 AlphaScreen Assay (AID 530); conditions: JNK3 lysate, c-Jun phosphorylation; series mostly up to 57.1 µM;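 note: kinase came from lysate of stimulated human HepG2 cells; signal reports phosphorylation of biotinylated GST-cJun 1-79 at Ser73 with 10 µM ATP; % is set by controls: 0 for no effect and ±100 for the full control effect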
In short: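 Room-temperature AlphaScreen kinase assay; pre-activated HepG2 lysate as JNK3 source, biotin-GST-cJun(1-79) substrate, 10 uM ATP, compound 15 min preincubation.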

[6] = molecular target: 3',5'-cyclic-AMP phosphodiesterase 4B (Homo sapiens) (UniProt Q07343); experiment: qHTS Assay for Inhibitors of PDE-IV (AID 607; active = well fitted activation curve with a large enough effect in the main read-out, with a control signal flat, not every such curve was filed as active; note: % of control where 0% means no effect); conditions: HEK293 ACTOne CNG channel cells, membrane potential fluorescence; series mostly up to 22.9 µM
Chain of 3',5'-cyclic-AMP phosphodiesterase 4B (Homo sapiens) (Q07343 whole entry, looked up): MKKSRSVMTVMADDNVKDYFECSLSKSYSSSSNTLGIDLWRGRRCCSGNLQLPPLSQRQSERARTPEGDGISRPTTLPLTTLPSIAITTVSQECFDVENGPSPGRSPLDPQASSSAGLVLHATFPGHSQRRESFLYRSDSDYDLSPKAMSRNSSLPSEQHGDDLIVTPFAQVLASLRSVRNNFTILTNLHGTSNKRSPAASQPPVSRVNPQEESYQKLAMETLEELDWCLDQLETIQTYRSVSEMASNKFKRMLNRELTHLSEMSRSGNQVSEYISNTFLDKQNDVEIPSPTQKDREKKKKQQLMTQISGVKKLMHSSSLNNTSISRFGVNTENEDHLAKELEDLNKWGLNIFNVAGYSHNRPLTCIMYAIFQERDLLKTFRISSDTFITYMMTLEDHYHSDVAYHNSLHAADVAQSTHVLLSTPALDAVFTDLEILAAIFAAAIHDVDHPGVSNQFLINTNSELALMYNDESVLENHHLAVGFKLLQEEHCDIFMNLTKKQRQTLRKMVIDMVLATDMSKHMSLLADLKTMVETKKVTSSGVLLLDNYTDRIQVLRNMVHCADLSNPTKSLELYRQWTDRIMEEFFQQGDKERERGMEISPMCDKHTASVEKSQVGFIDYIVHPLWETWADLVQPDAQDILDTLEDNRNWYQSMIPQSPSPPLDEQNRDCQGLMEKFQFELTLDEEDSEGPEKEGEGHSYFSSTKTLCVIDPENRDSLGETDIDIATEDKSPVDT
In short: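 Cell-based read-out of cAMP via a modified cyclic nucleotide-gated channel and membrane potential dye (535/590 nm) in HEK293 cells expressing PDE4 endogenously. Compounds tested up to 22.9 uM final; 100 uM RO 20-1724 reference.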

[7] = qHTS Assay for Lipid Storage Modulators (AID 1519; calls by dose curve); conditions: Drosophila S3 cells, BODIPY lipid droplet/cell ratio, laser cytometry, cells loaded with oleic acid; for activity change, negative = inhibition: at 57.5 µM (top of the series)
In short: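 Cells seeded at 5,000 per well were treated with compounds over a concentration series and loaded with oleic acid (400 uM, as added). Lipid droplet fluorescence (488 nm excitation, 500-530 nm channel) was read by laser-scanning cytometry and normalized to 20 uM Triacsin C.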

[8] = Primary qHTS for small molecule stabilizers of the endoplasmic reticulum resident proteome: Secreted ER Calcium Modulated Protein (SERCaMP) assay (AID 1508630; active = well fitted curve in the direction sought with a large enough effect; an effect the other way counts as inactive or inconclusive; note: % is set by controls: 0 for no effect and ±100 for the full control effect); conditions: SH-SY5Y GLuc-SERCaMP (Gaussia luciferase released on ER calcium loss) secretion, thapsigargin, luminescence; series mostly up to 38.4 µM
In short: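 GLuc-SERCaMP-expressing SH-SY5Y cells, pretreated 16 h with compound, are challenged with thapsigargin to empty ER calcium stores; after 4 h, coelenterazine is added directly to the medium and luminescence is imaged.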

[9] = molecular target: Glucocorticoid receptor (Homo sapiens) (UniProt P04150); experiment: GR-GFP Redistribution (AID 450;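 active = compounds whose dose series gives a full or clear partial fitted curve of increased nuclear translocation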; note: potency is the fitted concentration of half-maximal effect); conditions: U2OS GR-GFP nuclear translocation, laser cytometry, 2 h
[10] = Confirmation and Secondary Assay for Modulators of Hemoglobin Beta Chain Splicing at IVS2 705 locus (AID 930; active = well fitted curve in the direction sought with a large enough effect; an effect the other way counts as inactive or inconclusive;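 note: HeLa cells stably expressing the EGFP-705 splicing reporter; GFP fluorescence per well restored by corrected splicing of the IVS2-705 intron in EGFP; % of control where 0% means no effect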); conditions: HeLa EGFP-705 splicing reporter, GFP fluorescence, 48 h; series mostly up to 38.3 µM
In short: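 Assay measures total GFP intensity per well in HeLa EGFP-705 cells after 2 days with compound; mis-splicing normally truncates EGFP, so fluorescence indicates corrected splicing.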

[11] = molecular target: Ubiquitin carboxyl-terminal hydrolase 1 (Homo sapiens) (UniProt O94782); experiment: Inhibitors of USP1/UAF1: Pilot qHTS (AID 504865; active = well fitted curve in the direction sought with a large enough effect; an effect the other way counts as inactive or inconclusive;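 note: rhodamine fluorescence freed from ubiquitin-rhodamine substrate followed over time; top concentration of the series differs between compounds; % is set by controls: 0 for no effect and ±100 for the full control effect; nearly all actives have a fitted effect of over 35% in size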); conditions: purified USP1/UAF1, Ub-rhodamine cleavage fluorescence; series mostly up to 54.9 µM
Chain of Ubiquitin carboxyl-terminal hydrolase 1 (Homo sapiens) (O94782 whole entry, looked up): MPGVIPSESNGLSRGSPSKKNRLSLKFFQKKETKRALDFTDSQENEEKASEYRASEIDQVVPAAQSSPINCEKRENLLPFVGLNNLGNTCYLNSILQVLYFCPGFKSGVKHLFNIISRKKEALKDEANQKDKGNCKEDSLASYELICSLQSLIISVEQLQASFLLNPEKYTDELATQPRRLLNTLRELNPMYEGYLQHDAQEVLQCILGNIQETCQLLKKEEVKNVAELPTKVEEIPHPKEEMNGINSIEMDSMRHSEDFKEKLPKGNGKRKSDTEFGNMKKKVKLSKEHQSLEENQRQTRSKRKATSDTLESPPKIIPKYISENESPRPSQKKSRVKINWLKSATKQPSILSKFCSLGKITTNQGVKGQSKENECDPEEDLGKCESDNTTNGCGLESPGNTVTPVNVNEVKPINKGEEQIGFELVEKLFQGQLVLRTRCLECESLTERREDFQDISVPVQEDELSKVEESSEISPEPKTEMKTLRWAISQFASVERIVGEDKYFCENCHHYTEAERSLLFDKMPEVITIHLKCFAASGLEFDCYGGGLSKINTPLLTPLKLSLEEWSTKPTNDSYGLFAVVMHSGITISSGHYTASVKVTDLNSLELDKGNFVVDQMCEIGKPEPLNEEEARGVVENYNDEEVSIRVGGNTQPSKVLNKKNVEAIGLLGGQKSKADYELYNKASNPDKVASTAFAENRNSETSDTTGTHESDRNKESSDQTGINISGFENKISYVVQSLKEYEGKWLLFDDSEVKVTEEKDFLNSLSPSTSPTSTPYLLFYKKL
In short: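 Deubiquitinase activity followed as kinetic rhodamine fluorescence release from 150 nM Ub-Rho. 1 nM USP1/UAF1 with compound, after 15 min room-temperature preincubation, in HEPES pH 7.8 buffer containing TCEP, EDTA, BSA and Tween-20.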

[12] = measured here: cell count channel max response
[13] = measured here: lipid channel max response

SMILES	Potency [1]	activity change, negative = inhibition [2]	activity, negative = inhibition [3]	Potency [4]	Potency [5]	Potency [6]	activity change, negative = inhibition [7]	max response [7, 12] [%]	max response [7, 13] [%]	outcome [8]	Potency [9]	outcome [10]	Potency [11]
COc1ccc(C(=O)N2CCC3(CCCN(Cc4ccc(C#N)cc4)C3)CC2)cc1	> 11.4 µM (inactive)	16.7% (inactive)	2.1% (inactive)	> 46 µM (inactive)	inactive	inactive	-2.89% (inactive)	-1.58	-2.86	inactive			
COC(=O)N1CCC2(CCN(Cc3ccc(C#N)cc3)CC2)CC1	> 11.4 µM (inactive)	-12.5% (inactive)	21.3% (inactive)	> 46 µM (inactive)	inactive	inactive	6.51% (inactive)	5.74	14.3	inactive			
COCC(=O)N1CCC2(CCN(Cc3ccccc3)CC2)CC1	> 11.4 µM (inactive)	-10.9% (inactive)	-3.84% (inactive)	> 46 µM (inactive)	inactive	inactive	1.52% (inactive)	2.79	9.37	inactive			
CC(C)CN1CC2(CCN(C(=O)c3ccco3)CC2)C1	> 11.4 µM (inactive)	6.73% (inactive)	-3.41% (inactive)	> 46 µM (inactive)	inactive	inactive	-2.08% (inactive)	8.53	7.7	inactive			
O=C(c1cc(C(F)(F)F)cc(C(F)(F)F)c1)N1CCC2(CCN(Cc3ccncc3)CC2)CC1	> 11.4 µM (inactive)	-22.8% (inactive)	6.58% (inactive)	> 46 µM (inactive)	inactive	inactive	3.65% (inactive)	7.35	10.5	inactive			
O=C(c1cc(C(F)(F)F)cc(C(F)(F)F)c1)N1CCC2(CCCN(c3ccccc3)C2)CC1	> 11.4 µM (inactive)	22.8% (inactive)	2.12% (inactive)	> 46 µM (inactive)	inactive	inactive	-18.4% (inactive)	1.58	-14.9	inactive			
N#Cc1ccc(CN2CCCC3(CCN(C(=O)c4csnn4)CC3)C2)cc1	> 11.4 µM (inactive)	-6.06% (inactive)	1.34% (inactive)	> 46 µM (inactive)	inactive	inactive	-0.464% (inactive)	-10.9	-8.04	inactive			
COc1ccccc1CN1CCC2(CC1)CCN(C(=O)c1ccncc1)CC2	> 11.4 µM (inactive)	-13% (inactive)	5.76% (inactive)	> 46 µM (inactive)	inactive	inactive	-0.0628% (inactive)	-18.4	-17.2	inactive			
COc1ccc2[nH]cc(CCNc3nc(-c4cccc(NS(C)(=O)=O)c4)nc4ccccc34)c2c1	> 11.4 µM (inactive)	-29.4% (inactive)	-28.4% (inactive)	> 46 µM (inactive)	inactive	inactive	8.36% (inactive)	-14.6	-4.03	inactive	> 46 µM (inactive)	inactive	inactive
O=C(c1ccncc1)N1CCC2(CC1)CN(c1ccncc1)C2	> 11.4 µM (inactive)	6.26% (inactive)	1.34% (inactive)	> 46 µM (inactive)	inactive	inactive	1.59% (inactive)	-20.1	-17.6	inactive			
CC(=O)N1CCC2(CCCN(Cc3ccc(C#N)cc3)C2)CC1	> 11.4 µM (inactive)	1.53% (inactive)	6.73% (inactive)	> 46 µM (inactive)	inactive	inactive	4.86% (inactive)	10.3	18.3	inactive			
CS(=O)(=O)N1CCC2(CCCN(Cc3ccccc3)C2)CC1	> 11.4 µM (inactive)	-13.8% (inactive)	-2.17% (inactive)	> 46 µM (inactive)	inactive	inactive	0.839% (inactive)	10.5	13.7	inactive			
CC(C)CN1CC2(CCN(C(=O)c3csnn3)CC2)C1	> 11.4 µM (inactive)	-4.73% (inactive)	4.77% (inactive)	> 46 µM (inactive)	inactive	inactive	-0.802% (inactive)	-2.36	-0.0505	inactive			
N#Cc1ccc(CN2CCC3(CC2)CCN(C(=O)c2ccco2)CC3)cc1	> 11.4 µM (inactive)	-11.2% (inactive)	-4.42% (inactive)	> 46 µM (inactive)	inactive	inactive	1.05% (inactive)	20.4	24	inactive			
Cc1noc(C)c1C(=O)N1CCC2(CC1)CCN(c1ccccn1)CC2	> 11.4 µM (inactive)	0.789% (inactive)	-0.0391% (inactive)	> 46 µM (inactive)	inactive	inactive	5.25% (inactive)	8.43	16.7	inactive			
COc1ccc(C(=O)N2CCC3(CC2)CN(CC(C)C)C3)cc1	> 11.4 µM (inactive)	1.62% (inactive)	6.78% (inactive)	> 46 µM (inactive)	inactive	inactive	3.28% (inactive)	16.1	21.1	inactive			
COc1ccc(C(=O)N2CCC3(CCCN(c4ccccc4)C3)CC2)cc1	> 11.4 µM (inactive)	-1.35% (inactive)	-0.767% (inactive)	> 46 µM (inactive)	inactive	inactive	-17.3% (inactive)	1.98	-15	inactive			
